Compound activity (PubChem)
The list is not random: actives were taken first. Their share in the collection is about 6%.
Tau fibril FP – tau fibrillization inhibition (FP); P10636; K18 P301L tau heparin fibrillization, Alexa594 FP, 6 h; Potency, µM (titrated, usually from 57.7 µM), hits mostly inhibitors; 0.39% of 280,000 active; also: nearly all actives have a fitted effect of over 55% in size
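Read-out: fluorescence polarization of Alexa 594-labeled tau (0.24 uM), 555 nm excitation, 632 nm emission. Mixtures held 15 uM unlabeled K18 P301L, compound and 20 uM heparin, pH 7 acetate buffer, incubated 6 hr at 37 C.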
VDR inhibitor – vitamin D3 receptor (human) inhibition; P11473; VDR-SRC2-3 peptide fluorescence polarization, 2 h; Potency, µM, actives largely listed as inhibitors; 0.93% of 400,000 active
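VDR–SRC2-3 interaction, FP format. Cmpds 23 nl via pintool, brief spin, 2 h ambient incubation.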
PLK1 PBD inh – inhibitors of human PLK1 polo-box domain binding | AID 720504 | Plk1 PBD binding of FITC phosphopeptide, fluorescence polarization | Potency, µM, usual class: inhibitors | 2.8% of 360,000 active; also: series mostly up to about 57 µM; nearly all actives have a fitted effect of over 65% in size
Target sequence (P53350 whole entry, looked up, the tested form may be a part): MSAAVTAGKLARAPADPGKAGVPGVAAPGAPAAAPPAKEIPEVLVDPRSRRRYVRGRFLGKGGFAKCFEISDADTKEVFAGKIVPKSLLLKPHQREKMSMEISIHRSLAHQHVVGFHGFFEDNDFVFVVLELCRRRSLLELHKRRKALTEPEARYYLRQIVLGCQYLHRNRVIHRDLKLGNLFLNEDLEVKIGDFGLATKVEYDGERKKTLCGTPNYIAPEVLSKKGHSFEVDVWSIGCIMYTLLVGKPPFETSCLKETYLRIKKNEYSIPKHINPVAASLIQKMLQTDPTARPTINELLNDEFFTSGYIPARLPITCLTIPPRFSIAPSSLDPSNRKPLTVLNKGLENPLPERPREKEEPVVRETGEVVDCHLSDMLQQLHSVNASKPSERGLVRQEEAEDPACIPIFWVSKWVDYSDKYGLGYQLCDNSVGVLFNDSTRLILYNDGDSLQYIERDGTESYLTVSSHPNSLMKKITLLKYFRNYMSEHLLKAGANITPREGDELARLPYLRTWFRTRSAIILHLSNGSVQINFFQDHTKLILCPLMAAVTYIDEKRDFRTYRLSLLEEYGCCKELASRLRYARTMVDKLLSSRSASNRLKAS
Tau fibril ThT – blocks human tau fibril formation measured by thioflavin T | AID 1460 | recombinant tau K18 P301L, heparin-induced fibrillization, ThT fluorescence | Potency, µM (series often up to 57.4 µM), usual class: inhibitors | 2.1% of 270,000 active; also: nearly all actives have a fitted effect of over 55% in size
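Fibril formation assay: tau K18 P301L at 15 uM with trace Alexa 594 label, heparin inducer 20 uM, pH 7 sodium acetate buffer, 37 C for 6 hr; endpoint ThT signal.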
Tau fluor counter – counter-screen for tau fibril formation inhibitors. tau K18 P301L (four-repeat tau fragment) Alexa594 fluorescence, heparin fibrillization. Potency, µM (highest dose often 57.7 µM). 0.93% of 280,000 active; also: nearly all actives have a fitted effect of over 55% in size
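Human K18 P301L tau (15 uM unlabeled plus 0.24 uM Alexa 594-labeled, final) in 100 mM sodium acetate pH 7 was mixed with compound and 20 uM heparin and incubated 6 hr at 37 C.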
Sfp inh – blocks B. subtilis Sfp PPTase activity | Q9F4F7 | Biochemical Sfp PPTase activity, qHTS | Potency, µM, hits mostly inhibitors | 3.5% of 310,000 active | AID 1490;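 also: the enzyme is Sfp with the accession as filed and its product quenches rhodamine fluorescence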
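Sfp 15 nM + cpd, 15 min RT; start w/ rhodamine-CoA 5 uM, BHQ-2-YbbR 12.5 uM (final); 50 mM Hepes pH 7.6, 10 mM MgCl2, 0.01% NP-40, 0.01% BSA; read 525/598 nm at 0 and 30 min.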
A number is an active result; - = inactive; ? = inconclusive; . = no result shown; [ ] = another dose, or the depositor's remark. Calls follow the shape of the dose curve; as a rule, active = well fitted curve in the direction sought with a large enough effect; inconclusive = small, poorly fitted or top-dose-only effect, or another doubt; inactive = no such curve, though single readings can be large; an effect the other way counts as inactive or inconclusive.

SMILES	Tau fibril FP	VDR inhibitor	PLK1 PBD inh	Tau fibril ThT	Tau fluor counter	Sfp inh
COc1ccc(C2=CSC(/N=C/c3ccc(F)cc3)=NN2)cc1	-	-	-	14.1µM	?	28.2µM
O=C(Cn1c(=O)oc2cc(S(=O)(=O)N3CCCCC3)ccc21)NCc1ccc(Cl)cc1	-	-	.	-	-	.
Cc1cccc(OCC(=O)Nc2ccc(N3CCCC3)cc2)c1C	-	-	-	14µM	?	?
CCOc1nc(N2CCOCC2)nc(C)c1[N+](=O)[O-]	-	-	29.9µM	-	-	-
O=[N+]([O-])c1ccc(/C=C/C2=NN(c3ccccc3)C(c3ccco3)C2)cc1 (centres undefined)	-	-	-	3.5µM	?	40µM
Cc1ccc(S(=O)(=O)NCC2CCC(C(=O)N3CCN(C)CC3)CC2)cc1 (centres undefined)	.	-	-	.	.	-
CCc1nc2ccc(C(=O)NCCCN3CCCC3=O)cn2c1N(C)Cc1ccc(OC)cc1	.	.	-	.	.	.
Cc1ccc(-c2cc(C(=O)NCc3ccco3)c3ccccc3n2)o1	-	-	?	?	-	44.7µM
Cc1ccc(NC2=C/C(=N/S(=O)(=O)c3cccs3)c3ccccc3C2=O)cc1C	-	-	-	-	-	-
Nc1c(C=C2C=CC(=O)C=C2)c(=O)nc2snc(SCc3ccccc3)n12	?	-	21.2µM	7.94µM	?	-
c1ccc(Nc2nc(-c3ccoc3)nc3ccccc23)cc1	.	28.2µM	.	.	.	-
Cc1ccc(S(=O)(=O)N(C)C[C@@H]2Oc3ncc(Br)cc3C(=O)N([C@H](C)CO)C[C@@H]2C)cc1	.	.	-	.	.	.
NS(=O)(=O)c1ccc(Nc2nc(-c3ccc(O)cc3O)cs2)cc1	-	-	-	6.31µM	14.1µM[quencher]	-
Cn1cnc2c1c(=O)n(Cc1cccc(F)c1)c(=O)n2C	.	-	-	.	.	-
CCCCN(Cc1ccco1)S(=O)(=O)c1ccc(-c2ccc(=O)[nH]n2)s1	.	-	23.8µM	.	.	?
O=C(COC(=O)Cc1ccc(-c2ccccc2)cc1)NCc1ccccc1	-	?	26.7µM	-	-	-
COc1ccc(CCNC(=O)C2CC(c3cccc([N+](=O)[O-])c3)=NO2)cc1 (centres undefined)	-	-	-	-	-	-
Fc1ccccc1-n1[nH]nnc1=S	-	45µM	?	-	-	25µM
Cc1ccc(Nc2c([N+](=O)[O-])ccc3nonc23)cc1C	.	-	-	.	.	-
CN1C(=O)C(=C2CCCCCC2)SC1=S	-	-	-	?	-	56µM
CCN(CC)C(=O)c1csc(Nc2ccc(C)cc2)n1	-	-	-	?	-	20µM
O=c1oc2c(CN3CCOCC3)c(O)c(Cl)cc2c2c1CCCC2	-	-	-	?	-	56µM
COc1ccc(C(NC(=O)/C=C/c2ccco2)c2ccc(OC)cc2)cc1	-	?	?	-	-	25µM
CO[C@@H]1COC(=O)CCC[C@@H](C)[C@H](OC)COC(=O)[C@H](Cc2ccccc2)NC(=O)C/C=C\[C@H]1C	-[11.6 µM]	.	.	-[11.5 µM]	-[11.6 µM]	-
O=C1CCC[C@@H]2[C@H]3CCC[N+]4([O-])CCC[C@@H](CN12)[C@@H]34 (some centres undefined)	.	-	-	.	.	-
SMILES	Tau fibril FP	VDR inhibitor	PLK1 PBD inh	Tau fibril ThT	Tau fluor counter	Sfp inh
COc1ccc(-c2nn3c(C4CCCCC4)nnc3s2)cc1OC	-	?	21.2µM	-	-	?
Cc1ccc2oc(=O)c(-c3ccc(O)cc3)c(C)c2c1	.	-	-	.	.	.
CCN(CC)S(=O)(=O)c1ccc2c(c1)N(CC(=O)N1CCN(c3ccc(Cl)cc3)CC1)C(=O)CO2	-	-	.	-	-	.
CCc1nnc(N/N=C/c2ccc(N3CCC(C)CC3)c([N+](=O)[O-])c2)n1N	-	18µM	-	13µM	?	71µM
c1ccc2c(c1)N1CCN=C1N2CCN1CCCCC1	-	-	-	-	-	-
CCN(CC)CCN1C(=O)C(O)=C(C(=O)c2cccs2)C1c1ccc(C)o1 (centres undefined)	-	-	-	-	-	-
COCCNC(=O)C1(C)CCCN(C(=O)c2ccc3c(c2)CCO3)C1 (centres undefined)	.	.	-	.	.	.
O=C(O)CNC(=O)CCn1nnc2ccccc2c1=O	-	?	29.9µM	-	-	-
Cc1cccc(OCc2n(CC(=O)OC3CC(C)CCC3C(C)C)c3ccccc3[n+]2C)c1 (centres undefined)	-	-	-	?	-	25µM
O=C(N=Nc1c(O)[nH]c2ccccc12)c1cc(-c2cccs2)[nH]n1	-	-	-	.	?	-
CC(=O)N1CCCc2cc(S(=O)(=O)N(C)CC(=O)Nc3ccc(F)c(Cl)c3)ccc21	-	-	.	-	-	.
CCc1cccc(OCC(=O)Nc2ccc(S(=O)(=O)Nc3ncccn3)cc2)c1	-	-	.	-	-	.
